Gal4-VP16 FLuc – VP16 counterscreen qHTS for inhibitors of ROR gamma transcriptional activity; Drosophila S2 Gal4-VP16 UAS-luciferase, luminescence, 20 h; Potency, µM (top dose mostly 53.6 µM), actives largely listed as inhibitors; 310,000 compounds, 3.5% hits; AID 2546, 2010;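 further: Gal4-VP16 expression switched on by copper sulfate through the metallothionein promoter; nearly all actives have a fitted effect of over 50% in size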
RORgamma inh – qHTS for inhibitors of ROR gamma transcriptional activity. 310,000 compounds, 5.4% hits. Nuclear receptor ROR-gamma (Mus musculus), P51450. AID 2551, 2010. Drosophila S2 Gal4-RORgamma UAS-luciferase reporter, 20 h. Potency, µM (highest dose often 53.6 µM), usual class: inhibitors; further: nearly all actives have a fitted effect of over 60% in size
Target sequence (P51450 whole entry, looked up, the tested form may be a part): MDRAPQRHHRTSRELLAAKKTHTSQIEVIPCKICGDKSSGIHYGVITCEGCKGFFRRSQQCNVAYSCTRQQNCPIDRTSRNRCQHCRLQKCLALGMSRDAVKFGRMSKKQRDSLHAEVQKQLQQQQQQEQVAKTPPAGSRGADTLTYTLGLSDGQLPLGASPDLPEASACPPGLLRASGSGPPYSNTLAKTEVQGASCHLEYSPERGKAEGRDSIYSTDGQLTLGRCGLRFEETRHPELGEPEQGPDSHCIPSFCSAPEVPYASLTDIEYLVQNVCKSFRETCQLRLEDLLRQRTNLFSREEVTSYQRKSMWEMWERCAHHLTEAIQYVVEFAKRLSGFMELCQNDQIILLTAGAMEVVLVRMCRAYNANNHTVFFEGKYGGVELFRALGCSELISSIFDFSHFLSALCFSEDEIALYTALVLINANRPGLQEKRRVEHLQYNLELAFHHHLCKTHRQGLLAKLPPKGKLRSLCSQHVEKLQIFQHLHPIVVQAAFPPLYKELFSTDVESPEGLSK
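Using a luciferase readout, inhibitors were identified by reduced reporter activity in Drosophila cells coexpressing a copper-inducible Gal4–ROR gamma fusion and UAS-driven Photinus luciferase, incubated 20 hr after 700 uM copper sulfate.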
KinaseGlo FLuc – Counterscreen for Luciferase (Kinase-Glo TM) Inhibition; Luciferin 4-monooxygenase (Photuris pensylvanica), Q27757; Kinase-Glo luciferase, ATP luminescence, 8 min; Potency, µM (series often up to 38.3 µM), most hits filed as inhibitors; 200,000 compounds, 0.28% hits; AID 1379, 2008; further: nearly all actives have a fitted effect of over 60% in size
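Light output from Kinase-Glo luciferase with luciferin and 10 uM ATP in 50 mM imidazole pH 7.2, KCl, MgCl2, Tween 20, BSA; compound pin-delivered, 8-min ambient incubation, then luminescence read.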
Each line names hits and unclear results; the compound was inactive in the other large screens; ! = not active in a repeat. Only some compounds are listed: those with a hit (about 6.4% of all), similar ones and a draw of the others. The call rests on the fitted dose curve; in most records, active means well fitted curve in the direction sought with a large enough effect; inconclusive means small, poorly fitted or top-dose-only effect, or another doubt; inactive means no such curve, though single readings can be large; an effect the other way counts as inactive or inconclusive.

Cc1c(C(=O)NN)sc(=S)n1C	none (no result: KinaseGlo FLuc)
Cc1cc(C(=O)COC(=O)c2cccnc2Cl)c(C)n1CC1CCCO1 (centres undefined)	RORgamma inh inconclusive, KinaseGlo FLuc 10µM
CC(=O)OCC1OC(C#CC(C)(C)C)C=CC1OC(C)=O (centres undefined)	RORgamma inh inconclusive (no result: KinaseGlo FLuc)
Cc1ccc(CNC(=S)Nc2cc(C)ccc2OC(F)F)cc1	Gal4-VP16 FLuc inconclusive, RORgamma inh 4.47µM
COC(=O)Nc1ccc(N2CCOCC2)c(S(=O)(=O)N2CCOCC2)c1	none (no result: KinaseGlo FLuc)
Cc1ccc(C(=O)N2CCN(c3ccc(NC(=S)NC(=O)c4cccs4)cc3)CC2)cc1	Gal4-VP16 FLuc 11µM, RORgamma inh 7.1µM
O=[N+]([O-])c1ccc(NC(=S)N2CCCC2)cc1	none (no result: KinaseGlo FLuc)
O=C(O)COc1ccccc1/C=N/NC(=O)c1cc(-c2ccccc2)nc2ccccc12	none (no result: KinaseGlo FLuc)
CC[n+]1ccc(/C=C/c2c[nH]c3ccccc23)cc1	Gal4-VP16 FLuc 13µM (no result: KinaseGlo FLuc)
COc1ccc(O[C@H]2C=C[C@@H](c3ccccc3)O[C@H]2COC(=O)CC/C(C)=N\OC[C@@H](C)[C@H](OCc2ccccc2)C(C)C)cc1	none (no result: KinaseGlo FLuc)
CCOc1ccc(C2C=C(c3ccc(C)cc3)Nc3nnnn32)cc1 (centres undefined)	none
COc1cccc(OC)c1C(=O)NC(=S)NCc1ccccc1	Gal4-VP16 FLuc inconclusive, RORgamma inh 10µM
C=CCN(CC=C)C(=S)NC(=O)/C=C/c1ccc(OC)cc1	none
Cc1ccc(NC(=O)CN(C)CC(=O)Nc2ccc(N3CCOCC3)cc2)c([N+](=O)[O-])c1	none
O=C1CCc2ccc(NC(=O)C3CC3)cc2N1	none
O=C(O)C(Cc1ccc(O)cc1)N1C(=O)c2ccccc2C1=O (centres undefined)	none (no result: KinaseGlo FLuc)
Cc1ccc(S(=O)(=O)Oc2cc(S(=O)(=O)O)cc3cc(S(=O)(=O)O)cc(N)c23)cc1	none (no result: Gal4-VP16 FLuc, RORgamma inh)
Nc1nnc(CC(=O)N/N=C/c2cc([N+](=O)[O-])cc(Br)c2O)s1	none
CN(CC(=O)Nc1ccc(F)cc1[N+](=O)[O-])Cc1ccccc1	none
Clc1c(CSc2nc3ccccc3o2)nc2sccn12	RORgamma inh inconclusive
NC(=O)[C@@H]1CCCN1C(=O)C(Cc1cnc[nH]1)NC(=O)C1CCC(=O)N1 (some centres undefined)	none (no result: KinaseGlo FLuc)
Cc1c(NC(=O)c2ccc(-c3ccccc3)cc2)cccc1C(=O)O	Gal4-VP16 FLuc inconclusive, RORgamma inh 10µM (no result: KinaseGlo FLuc)
COCC1=C2c3ccccc3[C@H](C[N+](=O)[O-])C(C(=O)OC)(C(=O)OC)C[C@@H]2n2c(=O)n(-c3ccccc3)c(=O)n2C1	none
CCC(C)NS(=O)(=O)c1ccc(NS(=O)(=O)c2ccc(F)cc2)cc1 (centres undefined)	none
CCOC(=O)c1cnc2c(OC)cccc2c1N1CCN(c2ccc(OC)cc2)CC1	Gal4-VP16 FLuc 2.24µM
O[C@@H](COc1ccc(Cl)cc1Cl)CN1CCCC1	none (no result: Gal4-VP16 FLuc, RORgamma inh)
COc1ccc(OCC(=O)NNC(=S)NC(=O)c2ccc([N+](=O)[O-])cc2)cc1	Gal4-VP16 FLuc 5.6µM, RORgamma inh 5.6µM (no result: KinaseGlo FLuc)
Nc1ccc2nc(-c3cccc(-c4nc5ccc(N)cc5[nH]4)n3)[nH]c2c1	none (no result: KinaseGlo FLuc)
CCn1c(NC(=O)/C=C/c2ccc(F)cc2)nc2ccccc21	Gal4-VP16 FLuc inconclusive, RORgamma inh 1.3µM (no result: KinaseGlo FLuc)
COc1ccc(/C=C2\SC(=S)N(CCC(=O)Nc3ccc(C(=O)O)cc3)C2=O)cc1	none (no result: KinaseGlo FLuc)
COc1ccc(-c2noc(N3CCCC(C(=O)Nc4cc(F)ccc4F)C3)n2)cc1 (centres undefined)	Gal4-VP16 FLuc inconclusive (no result: KinaseGlo FLuc)
COc1ccc2c(c1OC)C(=O)N1C2SC(C)(C)[C@H]1C(=O)NC(C)C (some centres undefined)	none (no result: KinaseGlo FLuc)
Cc1cc(C(=O)N/N=C\c2cc(C(C)(C)C)ccc2O)n[nH]1	Gal4-VP16 FLuc 5.6µM, RORgamma inh 2.2µM (no result: KinaseGlo FLuc)
Cc1cccc(-c2noc(CCC(=O)Nc3ccc(C(N)=O)cc3)n2)c1	none (no result: KinaseGlo FLuc)
O=C1NC(Nc2nccs2)(C(F)(F)F)C(=O)N1CCc1ccccc1 (centres undefined)	Gal4-VP16 FLuc inconclusive, RORgamma inh 12.6µM
O=C(NC1CCCCCC1)C1CC(=O)N(c2ccc(Cl)cc2)C1 (centres undefined)	none (no result: KinaseGlo FLuc)
CCOC(=O)c1[nH]cnc1C(=O)Nc1ccc(C)cc1	Gal4-VP16 FLuc inconclusive, RORgamma inh 13µM (no result: KinaseGlo FLuc)
Cn1c(CSCc2ccccc2)nnc1SCC(=O)Nc1ccc(C(=O)O)cc1	none (no result: KinaseGlo FLuc)
O=C1C2C(C(=O)N1/N=C/c1cccc([N+](=O)[O-])c1)C1C=CC2C12CC2 (centres undefined)	none
COc1ccc(/C=C2/SC(=S)N(CCCC(=O)Nc3ccc(O)cc3)C2=O)cc1	Gal4-VP16 FLuc 1.4µM, RORgamma inh 0.28µM (no result: KinaseGlo FLuc)
COCCNC(=S)N/N=C/c1ccc(OCc2ccc(C(=O)OC)cc2)cc1	RORgamma inh inconclusive
O=C(CNC(=O)c1nc[nH]c1C(=O)NCc1ccccc1)OCc1ccccc1	Gal4-VP16 FLuc inconclusive, RORgamma inh 11.2µM (no result: KinaseGlo FLuc)
Cc1nc2ccc(C(=O)N3c4ccccc4CC3C)cc2s1 (centres undefined)	none
CSc1ccc(/C=C2\CCn3c2nc2cc(C(=O)O)ccc2c3=O)cc1	none (no result: KinaseGlo FLuc)
O=[N+]([O-])c1ccccc1S(=O)(=O)N1CCN(c2ccc(F)cc2)CC1	none (no result: KinaseGlo FLuc)
CCOc1cccc(CNc2ccc(O)cc2)c1OCc1ccc(Cl)cc1Cl	Gal4-VP16 FLuc inconclusive, RORgamma inh 15.8µM
COc1ccc(S(=O)(=O)NCCc2c[nH]c3ccc(C)cc23)cc1	RORgamma inh inconclusive (no result: KinaseGlo FLuc)
O=C(NNC(=S)NC(=O)c1ccccc1[N+](=O)[O-])c1ccc(Cl)cc1Cl	RORgamma inh 5.6µM
Cc1ccc(CN2CCNC(=O)C2CC(=O)NCCCn2ncc3ccccc32)o1 (centres undefined)	Gal4-VP16 FLuc inconclusive
N#Cc1ccccc1OCCN1C(=O)c2ccccc2C1=O	RORgamma inh inconclusive
CC1=CN2C(=N)/C(=C/c3ccco3)C(=O)N=C2S1	Gal4-VP16 FLuc 15.8µM, RORgamma inh inconclusive
Cc1ccc(OCc2cc(C(=O)N(C)Cc3cc(C4CC4)n[nH]3)no2)cc1C	none (no result: KinaseGlo FLuc)
COc1ccc(C(=O)NC(=S)NC(C)C)cc1Br	Gal4-VP16 FLuc 11.2µM, RORgamma inh 1.78µM
CCOC(=O)c1cnc2ccccc2c1NCc1ccco1	Gal4-VP16 FLuc inconclusive, RORgamma inh 6.3µM (no result: KinaseGlo FLuc)
COc1cc(NC(=S)N2CCN(S(=O)(=O)c3ccc(C)cc3)CC2)cc(OC)c1	RORgamma inh inconclusive (no result: KinaseGlo FLuc)
Cc1ccc(S(=O)(=O)/N=C2\C(=O)c3ccccc3C([O-])=C2n2cc[n+](CCC(C)C)c2)cc1	Gal4-VP16 FLuc inconclusive, RORgamma inh 8.9µM
Cc1ccc(C(=O)NC(=S)NCc2ccccc2)cc1	Gal4-VP16 FLuc 13µM, RORgamma inh 10µM (no result: KinaseGlo FLuc)
Cc1ccc(S(=O)(=O)N(C)C)cc1NC(=S)NCCc1ccccn1	none
COC(=O)c1[nH]c2ccc(C)cc2c1NC(=O)CN1CCC(C)CC1	none
CC1(C)Cc2ccccc2C(NNC(=O)c2ccccc2)=N1	none (no result: KinaseGlo FLuc)
CCc1ccc(CCC(=O)Nc2nccs2)o1	none
COc1ccc(NC(C)(C)c2nnnn2-c2c(C)cccc2C)cc1	none (no result: KinaseGlo FLuc)
COc1cc(OC)cc(C(=O)Nc2cccc(C(C)=O)c2)c1	RORgamma inh inconclusive, KinaseGlo FLuc inconclusive
O=C(Nc1cc(C(F)(F)F)ccc1Cl)C(Sc1nnc(-c2cccs2)o1)c1ccccc1 (centres undefined)	Gal4-VP16 FLuc inconclusive, RORgamma inh 11.2µM (no result: KinaseGlo FLuc)
OC1CCCN(C(=S)Nc2ccc(SC(F)F)cc2)C1 (centres undefined)	none
Cc1cccc2c1-c1sc(C(=O)Nc3cccc([N+](=O)[O-])c3C)cc1CO2	Gal4-VP16 FLuc inconclusive
CC(=O)N1c2ccc(S(=O)(=O)N3CCCCC3)cc2CC1C(=O)NCc1cccc(Cl)c1 (centres undefined)	none (no result: KinaseGlo FLuc)
COc1ccc(C(=O)NN(C)c2nc(-c3ccccc3)nnc2C(F)(F)F)cc1	none
CS/C(N)=C(C#N)/C(C#N)=C(\N)SC	none
